We go through 40 compounds from PubChem BioAssay (Tox21).

Structures are written as SMILES. Inconclusive results are not listed. A call without a number means that no potency is given here. A number with no mark means an inactive call. Active and inactive are the calls of the source. Calls come from the whole dose curve; as a rule, active = well fitted activation curve with a large enough effect in the repeat runs; inconclusive = weak or mixed curves; inactive = flat fitted curve, though single readings scatter. Positions of bridges follow the written chain, without caps; N, C: chain ends. Where a SMILES comes first, the peptide text is derived from it. Non-standard residues stand in square brackets, D forms with d. Residues, ends and D or L forms follow the SMILES beside them. hArg = N=C(N)NCCCC[C@H](N)C(=O)O; Mpa = O=C(O)CCS
Potency is the fitted concentration of half-maximal effect.

The assay can be described thus: A CellTox Green Cytotoxicity Assay to monitor cytotoxicity in HEK293 cells - 40 hour (AID 1224871). Note: nearly all actives have a fitted effect of over 45% in size. To be noted: CellTox Green fluorescence; series mostly up to 76.8 µM. An excerpt: National Center for Advancing Translational Sciences [NCATS]
NIH Chemical Genomics Center [NCGC]
U.S. Environmental Protection Agency [EPA]
National Institutes of Environmental Health Sciences [NIEHS]
National Toxicology Program [NTP]
Cell-based models are critical for drug discovery. Determining the natural cytotoxic effects resulting from test compounds is an essential research activity. A CellTox Green Cytotoxicity Assay to monitor cytotoxicity in real time of continues cell culture during 40 hours of the compound treatment was used to screen Tox21 10K library compounds in Hek293 cells. CellTox Green Cytotoxicity Assay is a nonlytic, homogeneous, biofluorescent method to measure cytotoxicity in cell culture after experimental manipulation. The assay system uses a proprietary asymmetric cyanine dye that is excluded from viable cells but preferentially stains the dead cell's DNA. […] Viable cells produce no appreciable increases in fluorescence. Therefore, the fluorescence signal produced by the binding interaction with dead cell DNA is proportional to cytotoxicity.
The mixture of Hek293 cell suspension and reagents were dispensed at 600cells/6 ul/well in 1536-well tissue culture treated black solid bottom plates using a Multidrop dispenser. After the assay plates were incubated at a 37 C/5% CO2 incubator for 5 hours, 23 nL of compounds dissolved in DMSO, positive and negative controls was transferred to the assay plate by a pintool work station. The plates were incubated at 37 C for 40 hours. The fluorescence intensity were measured at 0h, 8h, 16h, 24h, 32h and 40h time points using ViewLux plate reader during compound treatment.
As to `CCO[Si](CC)(OCC)OCC`, the Potency result was “inactive”. Same read-out and setting: the entry for `CC1=C(C(=O)O)N2C(=O)[C@@H](NC(=O)[C@H](N)c3ccccc3)[C@H]2SC1` is “inactive”.

`N[C@@H](CSCCCO)C(=O)O`: the cytotoxicity increase is -5.88% [at 15.8 µM]. Consider `C=C(C)[C@@H]1CC=C(C)CC1`, for which the Potency result is “inactive”. `CCCC(=O)OCCC(C)CCC=C(C)C` (stereo not given): the Potency result is “inactive”. On the same count and under the same terms, the entry for `CN(C)CCN(C)CCO` is “inactive”; for `C=CC(=O)CCCCC` it is “inactive”.

In the case of `N[C@@H](Cc1ccc(O)cc1)C(=O)O`, the cytotoxicity increase was -0.009% [at 6.97 µM]. On to `CCOc1cccc(N)c1`, for which the Potency result is “inactive”. For `CCCc1ccc(O)cc1`, the Potency entry is “inactive”. On to `Cc1ccc(C(=O)O)cc1[N+](=O)[O-]`, for which the Potency entry was “inactive”.

Consider `CN1CCOC(c2ccccc2)c2ccccc2C1` (stereo not given), for which the Potency entry is “inactive”. Same read-out and setting: the entry for `Cc1ccc(C)c([N+](=O)[O-])c1` is “inactive”. Still for that read-out and setting: the entry for `O=C[O][Al]([O]C=O)[O]C=O` is “inactive”; for `O=C(O)CNC(=O)CNC(=O)CNC(=O)CSC(=O)c1ccccc1` it is “inactive”. On the same count and under the same terms, next, `CC(C)NC(=O)c1ccc(C=O)cc1`: “inactive”; `COc1cc(/C=C/C(N)=O)cc(OC)c1OC`: “inactive”; `CCCC(=O)Nc1ccc(OCC(O)CNC(C)C)c(C(C)=O)c1` (stereo not given): “inactive”.

In the case of `CN1C[C@@H]2C[C@H]1CN2c1cc2c(cc1F)c(=O)c(C(=O)O)cn2C1CC1`, the cytotoxicity increase is -7.03% [at 15.8 µM]. With `CC1OCCC1=O` (stereo not given), the Potency entry is “inactive”. In the case of `CCCCCCCCCCCCCBr`, the Potency entry was “inactive”. On the same count and under the same terms, the entry for `OCCN1CCOCC1` is “inactive”; for `CC(C)CCOC(=O)c1ccccc1` it is “inactive”. Still for that read-out and setting: next, `C=CCN1C[C@H](C(=O)N(CCCN(C)C)C(=O)NCC)C[C@@H]2c3cccc4[nH]cc(c34)C[C@H]21`: “inactive”; `O=C(Cl)c1ccccc1[N+](=O)[O-]`: “inactive”; `CC(=O)O[Si](C)(OC(C)=O)OC(C)=O`: “inactive”. For the compound `CCC(C)OC(C)CC` (stereo not given), the Potency entry was “inactive”. Regarding `C=CC(=O)OCC1CCCO1` (stereo not given), the Potency entry is “inactive”. Still for that read-out and setting: the figure for `CCCCCCCCCOC(=O)CCCCC(=O)OCCCCCCC` is 24.5 µM (active). Still for that read-out and setting: next, `OCC1(CO)COCOC1`: “inactive”. Same read-out and setting: next, `CC(=O)N[C@@H](CO)C(=O)N[C@@H](CC(=O)O)C(=O)N[C@@H](CCCCN)C(=O)N1CCC[C@H]1C(=O)O` (Ac-SDKP-OH): “inactive”. With `CC1(C)Oc2ccc(C#N)cc2[C@@H](N2CCCC2=O)[C@@H]1O`, the Potency result is “inactive”. Still for that read-out and setting: next, `CC(=O)C(C)O` (stereo not given): “inactive”; `CCOCCOCC`: “inactive”; `N#Cc1ccccc1O`: “inactive”.

On to `CC1c2ccccc2CN1NC(=O)c1ccc(Cl)c(S(N)(=O)=O)c1` (stereo not given), for which the Potency entry is “inactive”. Same read-out and setting: the entry for `OCC1CCC(CO)CC1` (stereo not given) is “inactive”.

Regarding `Cc1ccc2c(c1)C(=O)c1ccccc1C2=O`, the Potency entry is “inactive”. Same read-out and setting: the entry for `NC(=O)[C@@H]1CSSCCC(=O)N[C@@H](CCCCN=C(N)N)C(=O)NCC(=O)N[C@@H](CC(=O)O)C(=O)N[C@@H](Cc2c[nH]c3ccccc23)C(=O)N2CCC[C@H]2C(=O)N1` ([Mpa][hArg]GDWPC-NH2; disulfide 1-7) is “inactive”; for `CN(C)C(C)(C)CO` it is “inactive”.
